Epigenetic derep: regulators of epigenetic silencing causing reporter derepression in mouse cells; Potency, µM (series often up to 53.9 µM), for inactives: top-dose GFP activation, actives largely listed as activators; murine LDR cells, GFP reporter derepression, 30 h; AID 1865; 0.2% of 280,000 active; note: % of control where 0% means no effect; nearly all actives have a fitted effect of over 60% in size
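Murine LDR cells carrying a silenced, genomically integrated CMV-driven GFP reporter were exposed to compound for 30 hours at 37 C. After PBS washes, GFP-positive cells (20–120 um objects) were counted by laser-scanning microplate cytometry.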
Sfp inh: blocks B. subtilis Sfp PPTase activity. Biochemical Sfp PPTase activity, qHTS. Q9F4F7. Potency, µM, for the others: largest response in the series, negative = inhibition, actives largely listed as inhibitors. AID 1490. 3.5% of 310,000 active;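 note: the enzyme is Sfp with the accession as filed and its product quenches rhodamine fluorescence; 0% = enzyme reaction without inhibitor and -100% = no enzyme wells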
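Buffer: 50 mM Hepes-Na pH 7.6, 10 mM MgCl2, 0.01% Nonidet P-40, 0.01% BSA. Enzyme 15 nM, pre-exposed to compound 15 min; substrates then added and fluorescence change tracked over 30 min.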
GCN5L2 inh: blocks human GCN5L2 histone acetyltransferase | 0.21% of 390,000 active | GCN5L2 HAT assay, ThioGlo1 CoA-SH fluorescence | Potency, µM (highest dose often 58.9 µM), for inactives: top-dose activity change, negative = inhibition, hits mostly inhibitors | Q92830; note: % is set by controls: 0 for no effect and ±100 for the full control effect
Target sequence (Q92830 whole entry, looked up): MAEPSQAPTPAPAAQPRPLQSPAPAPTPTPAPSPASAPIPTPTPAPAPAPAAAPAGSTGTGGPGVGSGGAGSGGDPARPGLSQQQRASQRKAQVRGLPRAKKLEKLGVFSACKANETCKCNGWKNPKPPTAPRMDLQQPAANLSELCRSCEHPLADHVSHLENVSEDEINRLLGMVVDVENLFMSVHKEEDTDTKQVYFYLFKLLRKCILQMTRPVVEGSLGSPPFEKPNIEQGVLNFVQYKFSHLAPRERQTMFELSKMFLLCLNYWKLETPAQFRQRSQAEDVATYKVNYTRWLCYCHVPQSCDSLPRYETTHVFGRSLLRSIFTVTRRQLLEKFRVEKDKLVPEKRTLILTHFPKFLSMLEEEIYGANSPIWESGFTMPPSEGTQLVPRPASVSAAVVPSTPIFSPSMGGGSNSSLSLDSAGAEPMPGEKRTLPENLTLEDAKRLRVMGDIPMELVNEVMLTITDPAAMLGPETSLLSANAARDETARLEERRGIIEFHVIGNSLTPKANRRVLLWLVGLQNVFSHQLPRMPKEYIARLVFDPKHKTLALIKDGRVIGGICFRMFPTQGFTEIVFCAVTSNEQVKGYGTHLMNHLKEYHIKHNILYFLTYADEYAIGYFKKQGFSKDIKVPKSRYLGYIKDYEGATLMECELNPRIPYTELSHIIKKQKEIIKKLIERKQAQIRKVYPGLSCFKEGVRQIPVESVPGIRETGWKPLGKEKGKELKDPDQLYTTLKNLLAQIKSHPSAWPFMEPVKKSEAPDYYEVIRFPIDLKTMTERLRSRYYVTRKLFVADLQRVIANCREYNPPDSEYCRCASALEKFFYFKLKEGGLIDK
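qHTS, 1536-well. 20nM enzyme, pH 7.5 HEPES/EDTA/Tween-20 buffer; 15 min compound preinc., RT. Start: 75uM H3(1-25), 70uM AcCoA, 50uM ThioGlo1. Read Ex340/Em540 at t=0 (autofluorescence flag) and t=20 min.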
NPSR antag: antagonists of human neuropeptide S receptor cAMP signaling; Q6W5P4; CHO-NPSR cells, cAMP TR-FRET, antagonist mode; Potency, µM (top dose mostly 38.3 µM), for inactives: at the highest dose activity change, negative = inhibition, actives largely listed as inhibitors; 1% of 220,000 active; note: % is set by controls: 0 for no effect and ±100 for the full control effect; nearly all actives have a fitted effect of over 50% in size
IMPase Li inh: membrane-permeable IMPase blocker, potentiated with lithium; Potency, µM (highest dose often 59.4 µM), for the others: top-dose activity, negative = IMPase inhibition, most hits filed as inhibitors; AID 1457; CHO-M1 cells, IP1 TR-FRET (IP-One), carbachol + lithium; 0.35% of 210,000 active;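 note: IP1 builds up when IMPase is blocked and the TR-FRET signal falls; plate controls were basal vehicle for no effect and high inhibitor control for full effect; nearly all actives have a fitted effect of over 50% in size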
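CHO cells stably expressing M1 receptor (2000/well, cultured 16–30 h) treated 30 min at 37C with compound plus low lithium. Cytosolic IP1 by TR-FRET (665/620 ratio and 620 channel) after 10 min lysis; AC50 by Hill fit.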
JMJD2E inh: blocks human JMJD2E demethylase activity; Potency, µM (titrated, usually from 57.1 µM), for the others: at the top dose activity change, negative = inhibition, actives largely listed as inhibitors; B2RXH2; 1.6% of 230,000 active; JMJD2E catalytic domain, FDH-coupled NADH fluorescence (FDH is formaldehyde dehydrogenase);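 note: 0% = wells with enzyme and -100% = buffer wells without enzyme; nearly all actives have a fitted effect of over 50% in size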
* marks the source's active call; other numbers are inactive results; ? = inconclusive; · = not tested or not shown; ! = not confirmed by another sample; [ ] = another dose, or the depositor's remark. Compounds with a hit are over-represented: about 3.6% of the library has one in this group of screens. Unless noted, calls come from the whole dose curve; as a rule, active = well fitted curve in the direction sought with a large enough effect; inconclusive = small, poorly fitted or top-dose-only effect, or another doubt; inactive = no such curve, though single readings can be large; an effect the other way counts as inactive or inconclusive. Potency is the fitted concentration of half-maximal effect.

SMILES	Epigenetic derep	Sfp inh	GCN5L2 inh	NPSR antag	IMPase Li inh	JMJD2E inh
O=C1NC(=O)C(=Cc2ccc(-c3cc(Cl)ccc3[N+](=O)[O-])o2)C(=O)N1	?	-102%	-13%	?	15%	-29%
CCc1nnc(NC(=O)CSc2ccc(-c3ccco3)nn2)s1	0%	28µM*	?	-6%	-19%	?
CCSC(=O)Cl	·	·	·	·	-5%	·
O=[As](O)(O)c1ccc2nc3cc([As](=O)(O)O)ccc3nc2c1	·	·	·	·	-2%	·
CCOc1ccccc1NC(=O)c1sc2nc3c(cc2c1N)CN(Cc1ccccc1)CC3	?	·	0%	·	·	·
CCOC(=O)c1c(C)n(Cc2ccco2)c2ccc(O)cc12	-3%	45µM*	·	-22%[46.1 µM]	-17%[38.3 µM]	-16%
COc1cc(/C=C2\C(=O)NC(=O)N(c3ccccc3)C2=O)cc(OC)c1OC	1%	?	-26%	-6%[46.1 µM]	14%[38.3 µM]	-15%
O=C(OC1Cc2c(O)cc(O)cc2OC1c1cc(O)c(O)c(O)c1)c1cc(O)c(O)c(O)c1 (stereo unspecified)	-1%	18µM*	?	·	-14%	2.5µM*
CCOC(=O)c1c(C)n(Cc2ccc(F)cc2)c2ccc(O)cc12	-1%	22µM*	-10%	-30%	·	?
CCOC(=S)SSC(=S)OCC	·	5.6µM*	?	·	·	·
O=C(O)Cn1cc(/C=C2\C(=O)NC(=O)N(c3ccc(Br)cc3)C2=O)c2ccccc21	·	28µM*	-1%	·	·	·
[N-]=[N+]=CC(=O)CC[C@H](N)C(=O)O	·	·	·	·	-11%	·
CCCCCCNC(=O)N[C@H](Cc1ccc(O)cc1)C(=O)NCCC[C@H]1CN2C(=NC[C@H]2CCC)N1CC1CCC1	?	7.9µM*	?	-23%	·	?
S=c1[nH]nc(C2CC2)n1Cc1ccccc1	-1%	56µM*	-13%	-1%	31%	-4%
CC[C@@]1(O)C(=O)OCc2c1cc1n(c2=O)-c2cc3ccccc3nc2C1	2%	1%	28µM*	·	?	·
O=[N+]([O-])c1ccc(-c2[se]c3ccccc3c2I)cc1	-1%	-21%	25µM*	·	-4%	·
CC1=NN(c2ccccc2)C(=O)C1/C=C1\C(=O)NC(=O)N(c2cc(C)cc(C)c2)C1=O (stereo unspecified)	6%	-18%	-8%	-5%[46.1 µM]	4%	-2%
CC1=C(O)C(=O)[C@H]2O[C@@H]2C1=O	?	4µM*	8%	·	40%	?
O=C(Cc1ccccc1)N1CCN(Cc2ccc([N+](=O)[O-])cc2)CC1	0%	-24%	-1%	-11%	-3%	?
NS(=O)(=O)c1ccc(-c2ccc([As](=O)(O)O)cc2)cc1	·	·	·	·	-1%	·
Fc1ccc(C(OCCN2CCN(CCCc3ccccc3)CC2)c2ccc(F)cc2)cc1	-1%	12%	-8%	?	18%	-1%
CCCCCCCC/C=C\CCCCCCCC(=O)OC[C@@H](COP(O)(O)=S)OC	·	?	5µM*	·	·	·
O=C(O)CCn1cc(C=C2C(=O)NC(=S)NC2=O)c(-c2cccc(Cl)c2)n1	-3%	22µM*	-15%	-3%	5%	?
Cc1cccn2c(=O)c(C=Nc3ccccc3)c(NCc3ccco3)nc12	1%	50µM*	-6%	-11%[46.1 µM]	·	0%
C=CC(N)=O	·	·	·	·	3%	·
SMILES	Epigenetic derep	Sfp inh	GCN5L2 inh	NPSR antag	IMPase Li inh	JMJD2E inh
COc1ccccc1N1CCN(C2CCN(C(=O)c3cc(OC)c(OC)c(OC)c3)CC2)CC1	0%	-27%	2%	-11%[46.1 µM]	8%[38.3 µM]	?
CCOC(=O)[C@@H]1[C@@H]2c3ccccc3-c3ccccc3[C@H]2C[C@H]1O	·	·	·	·	1%	·
CN(C)[C@H]1C(=O)C(C(N)=O)=C(O)[C@]2(O)C(=O)C3=C(O)c4c(O)cccc4[C@@](C)(O)[C@H]3C[C@@H]12	-1%[16.9 µM]	-12%	-3%[21.4 µM]	·	?	11µM*
Cc1cccc(C2=NCC(=O)N(CC(=O)NCc3ccco3)c3sc4c(c32)CCCC4)c1	2%	22µM*	1%	?	38%[38.3 µM]	-2%
Cc1ccc([N+](=O)[O-])cc1C	·	·	·	·	13%	·
Oc1cc(O)c2c(c1)OC(c1cc(O)c(O)c(O)c1)C(O)C2 (stereo unspecified)	0%	-77%	-8%	·	2%	1.4µM*
c1ccc(CCCN2CCN(CCOC(c3ccccc3)c3ccccc3)CC2)cc1	-1%	-17%	-5%	16µM*	34%	-10%
N#CC(C#N)=NNc1cccc(Cl)c1	6%	56µM*	·	·	38%	-11%
O=C1C(Cl)=C(Cl)C(=O)C(Cl)=C1Cl	1%	-85%	?	·	112%	?
CN(C)[C@@H]1C(=O)C(C(N)=O)=C(O)[C@]2(O)C(=O)C3=C(O)c4c(O)cccc4[C@@](C)(O)[C@H]3[C@H](O)[C@@H]12	1%[16.9 µM]	-2%	?	·	-12%	11µM*
COC1C=CC23c4cc5c(cc4CN(CC2O)C3C1)OCO5 (stereo unspecified)	?	-5%	0%	·	7%	-18%
CCCCCCNC(=O)N[C@@H](Cc1ccc(O)cc1)C(=O)NCCC[C@H]1CN2C(=NC[C@H]2C)N1CC1CCC1	1%	9%	-10%	8%	·	6%
COc1ccc2c(c1)NP(=S)(Oc1ccccc1)N2 (stereo unspecified)	1%	32µM*	-5%	0%	·	?
CCOc1cccc(=NC2CCCCC2)c2c(C)n(C)c(C)c12	0%	-6%	-4%	7.9µM*	·	8%
C=CCn1c(O)c(C(CC)=Nc2ccc(N(C)C)cc2)c(=O)[nH]c1=O	3%	50µM*	-2%	11%[7.67 µM]	·	?
CCOc1ccccc1N=C1SCCCN1C	2%	-12%	-1%	-12%[46.1 µM]	20%[38.3 µM]	-12%
CN(CC(=O)O)C(=O)[C@H](Cc1ccccc1)NC(=O)[C@@H](CCCN=C(N)N)NC(=O)[C@@H](N)Cc1ccc(O)cc1	·	8%	-19%	·	·	·
O=C(NC1(C(F)(F)F)Oc2ccc(Cl)cc2O1)N1CCC2(CC1)OCCO2 (stereo unspecified)	1%	79µM*	-4%	9%[46.1 µM]	20%[38.3 µM]	16µM*
O=C1OC(c2cc(I)c(O)c(I)c2)(c2cc(I)c(O)c(I)c2)c2ccccc21	1%	40µM*	8.9µM*	·	23%	·
N[C@@H](Cc1ccccc1)P(=O)(O)O	·	·	·	·	7%	·
CN1CCc2nc3sc(C(=O)NC4CC4)c(N)c3cc2C1	1%	32µM*	-11%	-56%	-6%	?
O=C1NC(c2cccnc2)Nc2sc3c(c21)CCCC3 (stereo unspecified)	0%	-23%	-2%	-16%[46.1 µM]	6%	?
CCCCCCCCCCCC[N+](C)(C)CCOc1ccccc1	·	50µM*	3%	·	29%	·
Cc1c2ccncc2c(C)c2c1[nH]c1ccccc12	?	22µM*	-10%	?	12%	13µM*
CCN(CC)c1ncnc2c1ncn2[C@@H]1O[C@@H](COP(=O)(O)OP(=O)(O)C(Br)(Br)P(=O)(O)O)[C@H](O)[C@H]1O	0%	-15%	-19%	·	8%	?
